Measured values published in PubChem BioAssay.
Calls of active or inactive are those of the source.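 Rule for the calls, unless noted: active = compound raises GLP1 secretion from the human gut endocrine cells, with no numeric limit stated; inactive = the rest.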

How the values were obtained:
[1] = stimulators of insulin release from INS-1E, primary screen, cell-based, 5 mM glucose, NPC library (AID 1117329;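 active = compound raises insulin release from rat beta cells at 5 mM glucose, no numeric limit stated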); details: rat INS-1E insulin secretion, at 10 µM, stronger effect = higher value
[2] = growth inhibition of GSK3B-pretreated HCT116 cells – cell-based, CellTiter-Glo, 0.2 to 20 µM (AID 1117336;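 active = compounds lowering colon cancer cell viability after pretreatment blocking the GSK3B kinase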); details: HCT116 viability after GSK3B inhibitor, at 20 µM, stronger effect = higher value
[3] = inhibition of endothelial tube formation, primary screen, imaging, VEGF stimulated, CD31 staining, tube area, NPC library (AID 1117340;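 active = compound that reduces growth-factor-driven endothelial tube area in a mixed cell culture, no cutoff stated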); details: VEGF-stimulated ADSC/ECFC co-culture, at 10 µM, stronger effect = higher value
[4] = glucagon-like peptide 1 release enhancers, primary assay, NCI-H716 cell line, NPC library (AID 1117341); details: NCI-H716 cells, at 10 µM, stronger effect = higher value
[5] = HCT116 colon cancer cell growth inhibition, primary screen, CellTiter-Glo luminescence, NPC library (AID 1117342;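 active = compounds that lower survival of HCT116 colon cancer cells in the luminescence readout, no numeric limit stated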); details: at 20 µM (top of the series)
[6] = CellTiter-Glo luminescent readout of SW480 viability loss, NPC library primary (AID 1117343;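 active = compounds that lower viability of the colon cancer cells in the luminescence readout, with no numeric limit stated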); details: CellTiter-Glo luminescence; at 20 µM (top of the series)
[7] = decreased DLD-1 cellular survival, CellTiter-Glo luminescent readout, NPC compound collection, primary HTS (AID 1117346;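 active = compounds that lower survival of DLD-1 colon cancer cells in the luminescence readout, no cutoff given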); details: DLD-1 viability, CellTiter-Glo luminescence; at 20 µM (top of the series)
[8] = biological target: 6-phosphogluconate dehydrogenase, decarboxylating (Homo sapiens) (UniProt P52209); test: 6PGD enzyme inhibitors, primary screen, biochemical, human, recombinant enzyme, NADPH absorbance (AID 1159550;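 active = at least 20% inhibition of 6-phosphogluconate dehydrogenase activity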); details: recombinant 6PGD, NADPH absorbance 341 nm; at 10 µM; stronger effect = higher value
[9] = differential killing of epithelial or mesenchymal cells, primary screen, imaging, PC-3E GFP, TEM4-18 mCherry, co-culture (AID 1345086;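 active = compounds killing one labelled cell type while sparing the other, by normalised counts and ratio limits, not self-fluorescent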;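 for all read-outs here: cells exposed to compound for 72 h before imaging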;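 for red/green cell ratio (normalised): normalised mesenchymal count divided by normalised epithelial count so high means epithelial killing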); details: imaging cell counts, at 1 µM; for red/green cell ratio (normalised): actives lie on both sides, counts scaled to control wells, 1 = unselective
[10] = measured here: epithelial PC-3E GFP cell survival
[11] = measured here: mesenchymal TEM4-18 mCherry cell survival

Sequence of 6-phosphogluconate dehydrogenase, decarboxylating (Homo sapiens) (P52209 whole entry, looked up): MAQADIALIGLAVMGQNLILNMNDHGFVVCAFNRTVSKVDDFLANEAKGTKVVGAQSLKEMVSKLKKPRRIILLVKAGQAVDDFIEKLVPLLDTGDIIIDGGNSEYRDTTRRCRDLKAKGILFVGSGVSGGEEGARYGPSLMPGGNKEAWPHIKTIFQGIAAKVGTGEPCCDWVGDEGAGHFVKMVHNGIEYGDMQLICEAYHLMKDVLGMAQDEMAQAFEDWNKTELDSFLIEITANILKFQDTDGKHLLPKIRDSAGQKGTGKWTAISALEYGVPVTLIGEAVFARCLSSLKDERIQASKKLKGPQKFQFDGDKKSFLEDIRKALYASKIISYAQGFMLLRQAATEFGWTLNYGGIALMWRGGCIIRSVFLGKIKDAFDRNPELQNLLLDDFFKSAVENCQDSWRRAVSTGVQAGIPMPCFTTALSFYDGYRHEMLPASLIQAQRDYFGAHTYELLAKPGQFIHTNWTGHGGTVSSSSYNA

| SMILES | insulin secretion stimulation [1] | viability decrease [2] | tube area decrease [3] | GLP1 secretion stimulation [4] | inhibition of viability [5] | viability decrease (inhibition) [6] | viability decrease (inhibition) [7] | inhibition [8] | red/green cell ratio (normalised) [9] | normalised cell number [9, 10] | normalised cell number [9, 11] |
| --- | --- | --- | --- | --- | --- | --- | --- | --- | --- | --- | --- |
| C=C1c2cccc(O)c2C(O)=C2C(=O)[C@]3(O)C(O)=C(C(N)=O)C(=O)[C@@H](N(C)C)[C@@H]3[C@@H](O)[C@H]12 | -1.8% (inactive) | -253% (inactive) | 9.7% (inactive) | 0.4% (inactive) | -0.33% (inactive) | -1.7% (inactive) | 58.4% (active) | 13.8% (inactive) | 0.93 (inactive) | 0.85 | 0.79 |
| Cc1ccc(C(=O)C(C)CN2CCCCC2)cc1 (stereo not given) | 0.3% (inactive) | -13.7% (inactive) | -6.9% (inactive) | 4.8% (inactive) | 0.13% (inactive) | 2.3% (inactive) | -3.8% (inactive) | 7.71% (inactive) | 1 (inactive) | 1 | 1 |
| Nc1ccc(N=Nc2ccccc2)c(N)n1 | 0.5% (inactive) | 43.4% (inactive) | 36.8% (inactive) | -4.7% (inactive) | 29% (inactive) | 31.9% (inactive) | 16% (inactive) | 3.23% (inactive) | 0.86 (inactive) | 1.07 | 0.92 |
| C/C=C/c1ccc(OC)cc1 | 1.3% (inactive) | -5.7% (inactive) | 6.2% (inactive) | -1.8% (inactive) | 10.8% (inactive) | 20.9% (inactive) | -3.2% (inactive) | 6.64% (inactive) | 1.24 (inactive) | 1.08 | 1.34 |
| O=C(O)CCCCC1CCSS1 (stereo not given) | -1.9% (inactive) | 3.2% (inactive) | 10.9% (inactive) | 0.5% (inactive) | 14.7% (inactive) | 29.9% (inactive) | -0.7% (inactive) | 14.8% (inactive) | 0.99 (inactive) | 0.91 | 0.9 |
| O=C(O)c1ccccc1C(=O)Nc1ccc(S(=O)(=O)Nc2nccs2)cc1 | -2.1% (inactive) | -13.1% (inactive) | 3.3% (inactive) | 1.4% (inactive) | -16.3% (inactive) | 20.3% (inactive) | -5.15% (inactive) | 5.34% (inactive) | 1 (inactive) | 1.18 | 1.17 |
| CCC(Cc1c(I)cc(I)c(N)c1I)C(=O)O (stereo not given) | 0.8% (inactive) | -70.8% (inactive) | 4% (inactive) | 1.8% (inactive) | 7.7% (inactive) | 18.6% (inactive) | -5.3% (inactive) | -0.317% (inactive) | 1.11 (inactive) | 1.2 | 1.33 |
| CCOc1ccc(NC(C)=O)cc1 | -2.2% (inactive) | -4.8% (inactive) | -16.7% (inactive) | 4.4% (inactive) | -24.5% (inactive) | 104% (active) | -6.2% (inactive) | 5.26% (inactive) | 1.26 (inactive) | 1.07 | 1.35 |
| O=C(O)CCCCCCCC(=O)O | 0.4% (inactive) | -10.2% (inactive) | 2.7% (inactive) | -4.7% (inactive) | -4.13% (inactive) | 15% (inactive) | -3.7% (inactive) | -2.42% (inactive) | 0.99 (inactive) | 1.08 | 1.07 |
| CN(C)CCCN1c2ccccc2Sc2ccccc21 | 14.5% (inactive) | -76.1% (inactive) | 12.3% (inactive) | 9.2% (inactive) | 39.3% (inactive) | 95.8% (active) | 14.3% (inactive) | 6.03% (inactive) | 1.19 (inactive) | 1.03 | 1.24 |
| O=C(CCBr)N1CCN(C(=O)CCBr)CC1 | -2.1% (inactive) | 56.1% (active) | 60.5% (active) | -4.4% (inactive) | -0.5% (inactive) | 3.9% (inactive) | -14% (inactive) | -1.69% (inactive) | 1.19 (inactive) | 1.07 | 1.28 |
| CCN(CC)CCNc1ccc(CO)c2sc3ccccc3c(=O)c12 | 0.6% (inactive) | 24.4% (inactive) | 76% (active) | 10.2% (inactive) | 78.1% (active) | 74.7% (active) | 35.6% (inactive) | 7.31% (inactive) | 1.17 (inactive) | 0.63 | 0.74 |
| Cc1cccc(C(=O)O)c1O | -1.9% (inactive) | -9.8% (inactive) | 2.1% (inactive) | 1.9% (inactive) | -0.1% (inactive) | 22.1% (inactive) | -4.5% (inactive) | 9.08% (inactive) | 1 (inactive) | 0.79 | 0.79 |
| Cn1c(=O)c2c(ncn2CCO)n(C)c1=O | 1.4% (inactive) | 15.8% (inactive) | -12.3% (inactive) | -0.6% (inactive) | -8% (inactive) | -1.2% (inactive) | -21.2% (inactive) | -5.12% (inactive) | 1.06 (inactive) | 0.95 | 1.01 |
| Oc1cccc(O)c1 | -1.9% (inactive) | -0.8% (inactive) | 21% (inactive) | -2.3% (inactive) | 8% (inactive) | 78.9% (active) | 2.6% (inactive) | -5.12% (inactive) | 1.34 (inactive) | 0.71 | 0.95 |
